Among all 340,000 compounds or so, about 1,000 (0.29%) were called active. No stated cut-off is given here; in the data, inconclusive means inhibition above about 29% without an active follow-up result; inactive means below that. The list is a sample of the results. Potency and affinity values are given separately.
Molecular target: Genome polyprotein (Dengue virus type 2 (strain 16681-PDK53)) (UniProt P29991)
Assay: Dengue-2 NS5 methyltransferase inhibitors, primary screen, biochemical, confirmation dose response (AID 588689)
Settings: Dengue-2 NS5 methyltransferase capping enzyme assay, at 25 µM, stronger effect = higher value

SMILES: CC1(NC(=O)N2CCOCC2)CCS(=O)(=O)C1 (stereo unspecified)
- inhibition: 0% (inactive)

SMILES: CC1(C)CC(=O)C(C(C2=C(O)CC(C)(C)CC2=O)c2ccc(Cl)c([N+](=O)[O-])c2)C(=O)C1 (stereo unspecified)
- inhibition: -1.46% (inactive)

SMILES: CC1(C)CC(=O)C(C(C2=C(O)CC(C)(C)CC2=O)c2ccc([N+](=O)[O-])cc2)C(=O)C1 (stereo unspecified)
- inhibition: 1.82% (inactive)

SMILES: COc1cc(C(=O)NCC(=O)N2CCN(S(=O)(=O)c3ccccc3C(F)(F)F)CC2)cc(OC)c1OC
- inhibition: -3.36% (inactive)

SMILES: C=CSc1sc(Cl)c(N2CCOCC2)c1[N+](=O)[O-]
- inhibition: 0% (inactive)

SMILES: O=c1sc2ccccc2c(N2CCOCC2)c1[N+](=O)[O-]
- inhibition: -3.49% (inactive)

SMILES: CN1C(=O)/C(=C2\SC(=S)N(CCCCCC(=O)O)C2=O)c2ccccc21
- inhibition: -1.55% (inactive)

SMILES: NN1C(=O)/C(=C2/Sc3ccccc3N2CCCS(=O)(=O)O)SC1=S
- inhibition: -12.9% (inactive)

SMILES: COCCN1C(=O)/C(=C2/C(=O)N(CC(=O)Nc3ccccc3Cl)c3ccccc32)SC1=S
- inhibition: 6.48% (inactive)

SMILES: O=C(O)CCN1C(=O)/C(=C2\C(=O)N(Cc3ccccc3Cl)c3ccccc32)SC1=S
- inhibition: 22.2% (inactive)

SMILES: CC1CN(C2=NC(=O)/C(=C3/C(=O)N(Cc4ccc(F)cc4)c4ccccc43)S2)CC(C)O1 (stereo unspecified)
- inhibition: -3.91% (inactive)

SMILES: O=C(O)CCN1C(=O)C(=C2CCCCCC2)SC1=S
- inhibition: 10.4% (inactive)

SMILES: CC(C)NC(=O)COC(=O)c1ccccc1Oc1ccccc1
- inhibition: -2.2% (inactive)

SMILES: CCOC(=O)C1=C(C)N=c2s/c(=C3/C(=O)Nc4ccccc43)c(=O)n2C1c1ccc(C)cc1 (stereo unspecified)
- inhibition: 22.8% (inactive)

SMILES: CCOC(=O)C1=C(C)N=c2s/c(=C\c3ccc(OCC(=O)O)c(OC)c3)c(=O)n2C1c1ccc(OC)cc1 (stereo unspecified)
- inhibition: -8.46% (inactive)

SMILES: O=C1CCC/C(=N\NC(=O)COc2ccc(Cl)cc2)C1
- inhibition: 3.18% (inactive)

SMILES: O=C(NN=C1CCCC1)c1ccc(Cl)cc1
- inhibition: -2.6% (inactive)

SMILES: O=C(CSc1nccc(=O)[nH]1)Nc1ccc(S(=O)(=O)N2CCOCC2)cc1
- inhibition: 0% (inactive)

SMILES: Cc1ccc(CNC(=O)CCn2ccc3cc(S(=O)(=O)N4CCCC4)ccc32)cc1
- inhibition: -4.92% (inactive)

SMILES: Cc1onc(-c2ccccc2)c1C(=O)OCC(=O)Nc1ccccc1
- inhibition: 8.65% (inactive)

SMILES: O=C(Nc1ccccc1Cl)c1ccccc1
- inhibition: 1.49% (inactive)

SMILES: O=C1C=C(Nc2ccccc2)C(=O)c2ccccc21
- inhibition: -2.9% (inactive)

SMILES: CC(=O)Nc1ccc(NC2=CC(=O)c3ccccc3C2=O)cc1
- inhibition: -5.82% (inactive)

SMILES: O=C(NC1=C(Nc2ccc(Cl)cc2)C(=O)c2ccccc2C1=O)c1ccccc1
- inhibition: -1.83% (inactive)

SMILES: O=C(Nc1cccc(Cl)c1)C1C2C=CC3(O2)C1C(=O)N(CCCN1CCCCC1)C3C(=O)NC1CCCCC1 (stereo unspecified)
- inhibition: -16% (inactive)

SMILES: Cc1ccc(OCCCc2c(C)n[nH]c2C)cc1
- inhibition: -5.36% (inactive)

SMILES: CCCC1CC(CSc2ncn[nH]2)OC1=O (stereo unspecified)
- inhibition: -12.3% (inactive)

SMILES: Cc1ccc(S(=O)(=O)N(CC(=O)N2CCOCC2)c2ccc(Br)cc2)cc1
- inhibition: -8.01% (inactive)

SMILES: Cc1ccc2ccc(S(=O)(=O)NCc3ccccn3)cc2c1
- inhibition: -1.67% (inactive)

SMILES: COc1cccc(CNC(=O)c2ccc(CS(=O)Cc3ccc(C)cc3)o2)c1 (stereo unspecified)
- inhibition: -4.44% (inactive)

SMILES: O=C(Nc1ccc(S(=O)(=O)NCc2ccco2)cc1)c1cccc(F)c1
- inhibition: -4.85% (inactive)

SMILES: COc1ccc(C2CC(c3ccccc3)=NN2c2ccc(C(N)=O)cc2)cc1 (stereo unspecified)
- inhibition: -4.66% (inactive)

SMILES: COc1ccc(C2CC(c3ccccc3)=NN2c2ccc(N)cc2)cc1 (stereo unspecified)
- inhibition: -12.8% (inactive)

SMILES: N#C/C(=C\c1cccc(Oc2ccc(C(F)(F)F)cc2[N+](=O)[O-])c1)c1nc2ccccc2[nH]1
- inhibition: -4.47% (inactive)

SMILES: CCN(CC)C(=O)c1ccc(NS(=O)(=O)c2ccc(/C=C/C(=O)O)cc2)cc1
- inhibition: 2.19% (inactive)

SMILES: CC1=CC(=O)C=C/C1=C(/c1ccc(O)cc1C)c1ccccc1S(=O)(=O)O
- inhibition: -1.47% (inactive)

SMILES: Cc1cc(C(=O)CS(=O)(=O)c2ccccc2)cc(C)c1O
- inhibition: -11.8% (inactive)

SMILES: CC1=C/C(=C(/c2ccc(O)c(C)c2)c2ccccc2S(=O)(=O)O)C=CC1=O
- inhibition: -1.1% (inactive)

SMILES: CC1=C/C(=C(\c2ccc(O)c(C)c2)c2ccccc2S(=O)(=O)O)C=CC1=O
- inhibition: 0.65% (inactive)
- inhibition (measured here: pilot screen replicate inhibition): 3.04%

SMILES: O=C(NC(=O)c1ccccc1)OCCN1C(=O)c2ccccc2C1=O
- inhibition: -5.92% (inactive)

SMILES: Cc1cc(S(=O)(=O)N2CCOCC2)ccc1OCC(=O)Nc1ccccc1C(F)(F)F
- inhibition: -3.32% (inactive)

SMILES: OCCNc1nc2ccccc2nc1NCCO
- inhibition: 15.3% (inactive)

SMILES: OCCNc1c2ccccc2nc2ccccc12
- inhibition: -2.34% (inactive)

SMILES: CC#CCCc1nc2ccccc2c(=O)n1N
- inhibition: -9.73% (inactive)

SMILES: COCCCNC(=O)CCc1nc(-c2ccccc2Cl)no1
- inhibition: -2.35% (inactive)

SMILES: O=C(O)COc1ccc(/C=N/NC(=O)c2cn(-c3ccccc3)nc2-c2ccccc2)cc1
- inhibition: 5.65% (inactive)

SMILES: CC(C)N1C(=O)CCN(C=O)c2ccccc21
- inhibition: -9.31% (inactive)

SMILES: CCOc1ccc(C2C(C(=O)c3ccc(C)o3)=C(O)C(=O)N2c2nc(C)c(C(=O)OC)s2)cc1 (stereo unspecified)
- inhibition: 10.7% (inactive)

SMILES: COC(=O)c1sc(N2C(=O)C(O)=C(C(=O)c3ccc(C)o3)C2c2ccc(F)cc2)nc1C (stereo unspecified)
- inhibition: -6.35% (inactive)

SMILES: CCOC(=O)c1sc(N2C(=O)C(O)=C(C(=O)c3ccco3)C2c2cccc([N+](=O)[O-])c2)nc1C (stereo unspecified)
- inhibition: -0.32% (inactive)

SMILES: CCOC(=O)c1sc(N2C(=O)C(O)=C(C(=O)c3ccco3)C2c2ccco2)nc1C (stereo unspecified)
- inhibition: -2.93% (inactive)

SMILES: COc1ccc(CC(=O)Nc2sc3c(c2C(N)=O)CCCC3)cc1
- inhibition: -5.87% (inactive)

SMILES: CCC(C)(C)NC(=O)Cn1c(-c2ccccc2)cc(C(C)=O)c1C
- inhibition: 1.78% (inactive)

SMILES: O=C(CCN1N=C(c2ccccc2)CCC1=O)NCC1CCCO1 (stereo unspecified)
- inhibition: 6.81% (inactive)

SMILES: CSc1nnc(-c2ccccc2N=Cc2c(C)[nH]n(-c3ccccc3)c2=O)c(=O)[nH]1
- inhibition: 11.5% (inactive)

SMILES: Cc1nn(-c2ccc3ccccc3c2)c(=O)c2ccccc12
- inhibition: -4.49% (inactive)

SMILES: Cc1cc(C)c2nc(N3C(=O)C(O)=C(C(=O)c4ccco4)C3c3ccco3)sc2c1 (stereo unspecified)
- inhibition: 1.47% (inactive)

SMILES: Cc1ccc2nc(N3C(=O)C(O)=C(C(=O)c4ccc(C)o4)C3c3cccc(O)c3)sc2c1 (stereo unspecified)
- inhibition: 0.73% (inactive)

SMILES: Cc1ccc2nc(N3C(=O)C(O)=C(C(=O)c4ccco4)C3c3ccc(O)cc3)sc2c1 (stereo unspecified)
- inhibition: 3.66% (inactive)

SMILES: Cc1ccc2nc(N3C(=O)C(O)=C(C(=O)c4ccco4)C3c3ccc(C)o3)sc2c1 (stereo unspecified)
- inhibition: -8.15% (inactive)
